Rows were chosen to be rich in hits. Some 11% of all compounds tested hit in one or more screens of this group.
AMA1 RON2 block = qHTS for Inhibitors of AMA1-RON; Towards Development of Antimalarial Drug Lead: Primary Screen; AlphaScreen AMA1-biotinylated RON2 peptide binding; Potency, µM (doses to about 58.2 µM), for the others: at the top dose activity change, negative = inhibition, actives largely listed as inhibitors; hit rate 0.2% among 360,000; AID 720542, 2013;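 also: 0% = vehicle wells and -100% = peptide control; nearly all actives have a fitted effect of over 45% in size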
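AMA1 (3D7) with his tag at 25 nM final met compounds first, then biotinylated RON2 peptide at 25 nM; detection used donor plus acceptor beads, 10 µg/mL apiece, read by AlphaScreen after 30 min at room temperature.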
AmpC detergent = qHTS Inhibitors of AmpC Beta-Lactamase (assay with detergent) | AmpC hydrolysis of nitrocefin, absorbance 480 nm, 0.01% Triton | hit rate 0.041% among 370,000 | P00811 | Potency, µM (series often up to 114 µM), for inactives: at the top dose activity change, negative = inhibition, hits mostly inhibitors;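 also: 0% = no-compound wells and -100% = no-enzyme wells; nearly all actives have a fitted effect of over 25% in size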
Target sequence (P00811 whole entry, looked up): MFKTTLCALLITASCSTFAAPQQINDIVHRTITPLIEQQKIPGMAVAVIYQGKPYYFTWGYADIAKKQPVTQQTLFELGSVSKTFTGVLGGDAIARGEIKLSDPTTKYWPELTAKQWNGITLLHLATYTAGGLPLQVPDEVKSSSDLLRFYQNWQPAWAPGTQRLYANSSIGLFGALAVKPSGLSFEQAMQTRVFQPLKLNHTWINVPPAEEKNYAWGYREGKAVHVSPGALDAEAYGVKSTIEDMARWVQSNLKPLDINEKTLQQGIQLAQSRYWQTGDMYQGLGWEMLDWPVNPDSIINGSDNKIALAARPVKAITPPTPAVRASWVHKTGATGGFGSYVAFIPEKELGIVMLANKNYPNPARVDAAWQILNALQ
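AmpC (5.3 nM in the dispensed reagent) in 20 mM phosphate pH 7.0 with 0.01% (detergent screen) or 0.0001% Triton X-100 was preincubated with compounds for 15 min at room temperature. Nitrocefin was then added from an 800 uM solution, and hydrolysis was followed at 480 nm.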
Pf growth 48h = Primary qHTS for delayed death inhibitors of the malarial parasite plastid, 48 hour incubation; P. falciparum luciferase growth in erythrocytes, 48 h; Potency, µM (top dose mostly 28.7 µM), for the others: at the top dose activity change, negative = inhibition, actives largely listed as inhibitors; hit rate 5.9% among 310,000
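Growth was read as firefly luciferase luminescence after a 48 h, 37 C, 5% CO2 exposure of compounds to reporter-bearing P. falciparum cultures (0.1% parasitemia, 2% hematocrit final) in Albumax-supplemented RPMI 1640.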
AmpC no deterg = qHTS Inhibitors of AmpC Beta-Lactamase (assay without detergent). P00811. AmpC nitrocefin hydrolysis, absorbance 480 nm, 0.0001% Triton. Potency, µM (doses to about 57.1 µM), inactives show at the top dose activity change, negative = inhibition, hits mostly inhibitors. hit rate 0.52% among 330,000;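 also: plate controls were no compound for no effect and no enzyme for full effect; nearly all actives have a fitted effect of over 20% in size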
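20 mM phosphate pH 7.0 + 0.01% (detergent screen) or 0.0001% Triton X-100; 5.3 nM AmpC reagent; cpd preinc 15 min RT; nitrocefin (800 uM stock) to start; A480 q20 s × 4 min; Activity was normalised to no-enzyme and no-compound control wells.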
Pf growth 96h = Primary qHTS for delayed death inhibitors of the malarial parasite plastid, 96 hour incubation | AID 504834, 2011 | Potency, µM (highest dose often 28.7 µM), for the others: top-dose activity change, negative = inhibition, hits mostly inhibitors | hit rate 6.9% among 320,000 | P. falciparum luciferase reporter growth, 96 h
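96 h incubation, 37 C, 5% CO2, of luciferase-reporter P. falciparum-infected RBCs (2% hematocrit, 0.05% parasitemia final) with test compounds; endpoint luminescence.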
HCV inh = qHTS Assay for Inhibitors of Hepatitis C Virus (HCV). Huh7.5.1 HCVcc-Cre infection, luciferase reporter, 44 h. Potency, µM (top dose mostly 41.8 µM), for the others: at the highest dose activity change, negative = inhibition, hits mostly inhibitors. AID 651820, 2012. hit rate 3.4% among 340,000
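Cells (1,000/well) were plated 4 h before compound, then infected with HCVcc-Cre virus (~0.5 moi). After 44 h further culture, infection was read as luciferase luminescence following a 15 min substrate incubation at room temperature.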
An asterisk follows results filed as active; u = inconclusive; x = not tested or not shown; [ ] = another dose, or the depositor's remark. Calls follow the shape of the dose curve; as a rule, active = well fitted curve in the direction sought with a large enough effect; inconclusive = small, poorly fitted or top-dose-only effect, or another doubt; inactive = no such curve, though single readings can be large; an effect the other way counts as inactive or inconclusive. Unless noted, % is scaled to controls: 0 for no effect and ±100 for the full control effect; potency is read from the fitted curve at half-maximal effect.

SMILES	AMA1 RON2 block	AmpC detergent	Pf growth 48h	AmpC no deterg	Pf growth 96h	HCV inh
CCOC(=O)N1CCC2(CC1)OC(=O)C(C)=C2C(=O)NCc1ccc(C)cc1	x	13%	x	x	x	x
CCOc1ccccc1NC(=O)CSc1cn(CC(=O)N2CCCCCC2)c2ccccc12	x	-2%	x	x	x	x
CCOc1ccc(N(C(=O)CNC(=O)c2cccs2)C(C(=O)NCC2CCCO2)c2ccc(OC)c(OC)c2)cc1 (centres undefined)	-2%	5%	9.3µM*	153%	-5%	-24%
NS(=O)(=O)c1ccc(N/N=C/c2ccc(O)c(O)c2O)c([N+](=O)[O-])c1	u	-13%	-26%	7.1µM*	u	-19%
O=C(COc1ccc(F)cc1)Nc1cc(S(=O)(=O)N2CCCCC2)ccc1N1CCCCC1	-14%	u	3.7µM*	-38%	7.4µM*	u
CCN(CC)C(=O)Cn1c(=O)n(CCCCCC(=O)NCc2ccc(C)cc2)c(=O)c2sccc21	x	17%	x	x	x	x
Cc1ccc(C(=O)c2cc(Br)ccc2N)cc1	-20%	-13%	35%	-35%	1.7µM*	3%
O=C(NCC(c1cccnc1)N1CCc2ccccc21)c1cccc(F)c1 (centres undefined)	x	6%	x	x	x	x
C#CCOCCOCCOCCNc1nc(N2CCN(C(=O)CCCCCCCCCCNC(=O)Cn3cc(CCCCCN)nn3)CC2)nc(N2CCN(C(=O)CCCCCCCCCCNC(=O)[C@H]([C@@H](C)CC)n3cc(CCCCN=C(N)N)nn3)CC2)n1	u	-1%	2.1µM*	200%	3.3µM*	u
Cc1cccc(N2CCN(C(=O)C3CCN(S(=O)(=O)c4ccc5c(c4)oc(=O)n5C)CC3)CC2)c1C	x	-1%	x	x	x	x
Fc1ccc2nc(-c3ccccc3)ccc2c1	42%	x	x	x	x	x
CCCCCOc1ccc(CSC(=N)N)cc1[N+](=O)[O-]	-4%	0%	u	-6%	0.47µM*	u
COc1c(N2CCN(C(=S)NCc3ccccc3)C(C)C2)c(F)cc2c(=O)c(C(=O)O)cn(C3CC3)c12 (centres undefined)	-11%	1%	9.3µM*	32%	2.9µM*	10µM*
Cc1ccc(N2CC(NC(=O)c3cccc(Cl)c3)CC2=O)cc1C (centres undefined)	x	1%	x	x	x	x
OCC1(Cc2ccccc2)CCN(Cc2cnc(-c3ccc(Cl)cc3)nc2)CC1	-28%	-3%	u	156%	32%	10µM*
Cc1ccc(-c2csc(NC(=O)C3CCN(S(=O)(=O)c4cccs4)CC3)n2)cc1	31%	-4%	u	-31%	12µM*	10µM*
Cc1ccc(NC(=O)CN(C)C(C)C(=O)Nc2ccc(S(=O)(=O)N3CCCC3)cc2)cc1 (centres undefined)	30%	-13%	12µM*	0%	12µM*	u
NC1=NC[C@@H](Cc2ccc(O)cc2)N1CCC12CC3CC(CC(C3)C1)C2	-25%	x	x	x	x	u
Cc1ccc(-n2ncc(C(=O)NCCN3CCC(Cc4ccccc4)CC3)c2C2CCN(C(=O)OC(C)(C)C)CC2)cc1	x	-1%	x	x	x	x
CCCCC(CC)CCC(CC(C)C)OS(=O)(=O)O (centres undefined)	x	x	-6%	x	14%	x
CCOC(=O)CNC(=O)c1cc2c(=O)n(CC)c3ccccc3c2s1	x	-4%	x	x	x	x
COc1cc([C@@H]2CC=C(C(=O)O)[C@H](c3ccccc3)N2S(=O)(=O)c2ccc(C)cc2)cc(OC)c1OC	12%	u	3.3µM*	-15%	8.3µM*	16%
COc1ccc(N2CCN(C(=O)Cn3cnc4sc(C)c(S(=O)(=O)N5CCC(C)CC5)c4c3=O)CC2)cc1	x	7%	x	x	x	x
O=C(COC(=O)c1ccc(O)cc1O)NC1CCCCCC1	-2%	-15%	34%	-31%	u	13µM*
CCCc1ccc(OC(C)C(=O)Nc2sc3c(c2C(=O)OC)CCCCC3)cc1 (centres undefined)	x	0%	x	x	x	x
SMILES	AMA1 RON2 block	AmpC detergent	Pf growth 48h	AmpC no deterg	Pf growth 96h	HCV inh
N#C/C(=C\c1ccc(F)cc1)C(=O)NCC1CCCO1 (centres undefined)	x	21%	x	x	x	x
NNC(=O)c1cc2ccccc2cc1NS(=O)(=O)c1ccccc1	75%	u	5.9µM*	-42%	u	-29%
CCCOc1ccc(C(O)C(CN2CCOCC2)c2ccccc2)cc1 (centres undefined)	-3%	-11%	8.3µM*	48%	8.3µM*	-3%
Cc1cc(C)cc(NC(=O)CCc2c(C)nc3c(c2C)c(=O)n(C)c(=O)n3C)c1	x	15%	x	x	x	x
CCN(CCCNS(=O)(=O)c1cc(-c2cc(C)no2)ccc1C)Cc1ccccc1	-12%	-5%	u	32%	-16%	13µM*
O=C(CSc1nnc(COc2ccccc2)n1Cc1ccco1)c1ccc(F)cc1	2%	9%	12µM*	-5%	13µM*	-29%
CCC(C(=O)Nc1ccccc1OC)n1c(C(=O)OC)cc2sc(Cl)cc21 (centres undefined)	x	-9%	x	x	x	x
CCOc1ccc(-c2cc(C(=O)N3CCN(c4cccc(C(F)(F)F)c4)CC3)c3ccccc3n2)cc1	x	4%	x	x	x	x
O=C(Nc1ccccc1)Nc1ccc(Cl)c(S(=O)(=O)N2CCOCC2)c1	7%	0%	9.3µM*	-49%	u	u
Cc1ccccc1Cn1c(=N)n(CC(=O)c2ccc([N+](=O)[O-])cc2)c2ccccc21	-2%	-2%	u	-28%	17%	7%
CCCNC(=O)C1CC(c2cccc(F)c2)=NO1 (centres undefined)	22%	0%	58%	9%	78%	13%
COc1ccc(C(CNC(=O)CCNC(=O)c2ccccc2OC)N2CCCC2)cc1 (centres undefined)	46%	u	u	u	12µM*	1%[8.37 µM]
O=C(CSc1nnnn1C1CC1)N1CCN(c2cccc(Cl)c2)CC1	6%	x	x	-3%	x	13µM*
CCOc1ccccc1NS(=O)(=O)c1cc2[nH]c(=O)c(=O)[nH]c2cc1C	x	5%	x	x	x	x
O=C(c1cc2ccccc2o1)N1CCN(S(=O)(=O)c2ccc(F)c(F)c2F)CC1	-7%	-8%	8.3µM*	-22%	10µM*	2%
Cc1cc(SCC(=O)OC/C(O)=C(\C#N)c2nc3ccccc3[nH]2)c(C)cc1Br	86%	-6%	10%	10µM*	u	2%
COc1cccc(-c2cccc(NC(=O)C3CCN(Cc4cccc(C)n4)CC3)c2)c1	5%	3%	u	33%	8%	-14%
